Potency data for 40 molecules are collected here from PubChem BioAssay (NCATS).

Values joined by “and” are separate entries in the source; they are usually repeats but may differ in a detail not shown here. Identical values can stand only once. Active and inactive are the calls of the source. Calls follow the shape of the full dose curve.
Potency is read from the fitted curve at half-maximal effect.

For this assay, the target named is Glucocorticoid receptor (Homo sapiens) (UniProt P04150). Kind of assay: GR-EFC Redistribution (AID 451). Particulars: CHO-K1 GR-EFC translocation, beta-gal luminescence, 2 h. The text has this: NIH Molecular Libraries Screening Centers Network [MLSCN]
Sequence of Glucocorticoid receptor (Homo sapiens) (P04150 whole entry, looked up): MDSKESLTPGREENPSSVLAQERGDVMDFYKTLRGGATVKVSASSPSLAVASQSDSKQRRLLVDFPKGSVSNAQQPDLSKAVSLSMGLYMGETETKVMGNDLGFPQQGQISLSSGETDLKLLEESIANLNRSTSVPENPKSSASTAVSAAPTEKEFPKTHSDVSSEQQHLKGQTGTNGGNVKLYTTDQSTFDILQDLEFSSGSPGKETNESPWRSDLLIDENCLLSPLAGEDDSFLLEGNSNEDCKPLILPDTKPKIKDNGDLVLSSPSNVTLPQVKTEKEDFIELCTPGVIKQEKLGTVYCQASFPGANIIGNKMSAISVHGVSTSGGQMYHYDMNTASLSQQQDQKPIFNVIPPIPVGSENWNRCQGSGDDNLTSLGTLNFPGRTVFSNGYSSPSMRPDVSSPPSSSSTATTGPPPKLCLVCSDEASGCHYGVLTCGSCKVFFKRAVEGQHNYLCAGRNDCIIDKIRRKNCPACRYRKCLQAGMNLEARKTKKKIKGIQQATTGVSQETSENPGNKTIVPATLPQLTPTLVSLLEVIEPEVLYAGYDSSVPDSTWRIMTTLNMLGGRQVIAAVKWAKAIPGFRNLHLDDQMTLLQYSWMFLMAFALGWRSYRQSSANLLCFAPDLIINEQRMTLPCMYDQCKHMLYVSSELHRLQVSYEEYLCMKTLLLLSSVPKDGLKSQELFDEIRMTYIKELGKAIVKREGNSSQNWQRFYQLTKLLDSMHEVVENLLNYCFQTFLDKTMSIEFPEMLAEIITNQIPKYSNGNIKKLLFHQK
NIH Chemical Genomics Center [NCGC]
The glucocorticoid receptor (GR) is a cytoplasmic receptor that belongs to the nuclear receptor family of ligand-dependent transcription factors. Upon glucocorticoid binding to its receptor, the glucocorticoid-GR complex translocates into the nucleus, where it binds as a dimer to specific DNA sequences (glucocorticoid response elements), enhancing or suppressing transcription of a wide variety of glucocorticoid-responsive genes. In addition to their important roles in normal physiology and metabolism, glucocorticoids are administered exogenously as treatments for a wide variety of allergic, autoimmune, and neoplastic conditions. Identification of compounds that modulate aspects of GR signalling would be useful in dissecting glucocorticoid response pathways as well as developing GR modulators with more targeted clinical effects.
Traditionally, GR modulators have been identified using receptor binding or direct transactivation assays. However, assays for glucocorticoid-dependent nuclear translocation can also be used to screen for compounds affecting GR signaling.
Immunocytochemical staining has been used to assay for GR translocation, but is not suitable for high throughout screening due to the multiple reagent addition and wash steps required. Recently, a novel cell-based GR assay in Enzyme Fragment Complementation (EFC) format was developed by DiscoveRx (Fremont, CA). The assay uses EFC of b-galactosidase (b-gal) as an indicator of GR-translocation in engineered CHO-K1 biosensor cells. The enzyme acceptor (EA) fragment of b-gal resides in the nucleus , as designed through the use of a proprietary set of sequence additions and modifications. The small peptide enzyme donor (ED) fragment of b-gal is fused directly to the C-terminus of GR, and is localized in the cytoplasm is the absence of receptor signaling. Upon binding to a GR ligand, the complex translocates to the nucleus, where intact enzyme activity is restored by complementation and b-gal activity is detected. We optimized this GR-EFC assay in homogenous 1536-well plate assay format for high throughput screening.
NCGC Assay Protocol Summary:
CHO-K1 cells stably expressing NLS-enzyme acceptor fragment (EA) of b-gal and GR-enzyme donor (ED) fragment of b-gal were maintained in F12 medium (Invitrogen, Carlsbad, CA) at 37 Celsius degrees under a humidified atmosphere containing 5% CO2 and 95% air. The medium contained 10% FBS, 2 mM L-glutamine, 50 U/ml penicillin 50 ug/ml streptomycin, and 250 ug/ml hygromycin and 500 ug/ml G418 (Invitrogen).
GR-translocation was measured beta-gal enzyme activity using the PathHunter Detection Kit containing cell membrane permeablizing reagent and beta-gal substrate (DiscoveRx, Fremont, CA). All compounds were screened as titrations from 0.6 nM to 46 uM final concentration. The assay was performed in 1536-well format as follows:
5 uL cell suspension (1,000 cells)/well
Incubation at 37 Celsius degrees for two hours
1.25 uL 1X detection buffer from the kit supplied by DiscoveRx
Incubation at room temperature for one hour
Read plate in luminescence mode in ViewLux plate reader (PerkinElmer)
Keywords: NIH Roadmap, MLSCN, MLI, MLSMR, GR-EFC, GREFC, qHTS, NCGC
For the molecule `COc1cc(C(=O)NCc2ccc(OCCN(C)C)cc2)cc(OC)c1OC`, the Potency is > 20.6 µM (inactive).
In the case of `CN1CCC(OC(c2ccccc2)c2ccccc2)CC1`, the Potency is > 20.6 µM (inactive).
Take `CC(C)(C)NC[C@H](O)COc1nsnc1N1CCOCC1`: the Potency is > 46 µM (inactive) and > 20.6 µM (inactive).
Under `CCCCc1cc2ccccc2c(OCCN(C)C)n1` stands > 20.6 µM (inactive); under `CCN(CC)CCNc1ccc(CO)c2sc3ccccc3c(=O)c12`, > 20.6 µM (inactive).
For `CCOc1ccc(NC(C)=O)cc1` the value was > 20.6 µM (inactive).
For `CCOC(=O)Nc1ccc2c(c1)N(C(=O)CCN1CCOCC1)c1ccccc1S2` the value was > 20.6 µM (inactive); for `CC(C)(C)NC[C@H](O)COc1cccc2c1CCCC2=O`, > 20.6 µM (inactive); for `CNCCCCOc1ccccc1Cc1ccccc1`, > 46 µM (inactive).
As to `C[N+]1(C)CCC(=C(c2ccccc2)c2ccccc2)CC1`, the Potency is > 20.6 µM (inactive).
Under `O=C1C(O)=C(O)C(=O)C(O)=C1O` stands > 20.6 µM (inactive); under `CC[C@H](c1ccc(O)cc1)[C@@H](CC)c1ccc(O)cc1`, > 20.6 µM (inactive).
Under `COc1cc(C)nc(-n2nc(C)cc2OC)n1` stands > 20.6 µM (inactive); under `CN1CCc2cccc3c2[C@H]1Cc1ccc(O)c(O)c1-3`, > 46 µM (inactive).
Take `CCc1cc(Cl)c(OC)c(C(=O)NC[C@@H]2CCCN2CC)c1O`: the Potency was > 20.6 µM (inactive).
Under `O=C1C(CCS(=O)c2ccccc2)C(=O)N(c2ccccc2)N1c1ccccc1` (stereo not given) stands > 20.6 µM (inactive).
Under `N=C(N)N1CCc2ccccc2C1` stands > 20.6 µM (inactive); under `COc1ccc(C(Cl)=C(c2ccc(OC)cc2)c2ccc(OC)cc2)cc1`, > 20.6 µM (inactive).
`CN(C)CCC[C@@]1(c2ccc(F)cc2)OCc2cc(C#N)ccc21`: the Potency was > 46 µM (inactive).
For `COc1cc(NS(=O)(=O)c2ccc(N)cc2)ncn1` the value was > 20.6 µM (inactive); for `COc1ccc(C(=O)c2ccccc2O)c(O)c1`, > 20.6 µM (inactive); for `Nc1ccc(C(=O)NCC(=O)O)cc1`, > 20.6 µM (inactive).
For `CCOC(=O)c1ccc(N)cc1` the value was > 20.6 µM (inactive); for `Cc1c(-c2ccccc2)oc2c(C(=O)OCCN3CCCCC3)cccc2c1=O`, > 20.6 µM (inactive); for `Cl/C(=C\n1cncn1)c1ccc(Cl)cc1Cl`, > 46 µM (inactive).
For `NS(=O)(=O)c1cc(C(=O)O)cc(N2CCCC2)c1Oc1ccccc1` the value was > 20.6 µM (inactive); for `COc1ccccc1N1CCN(CCCCNC(=O)c2ccc(-c3ccc(C(C)=O)cc3)cc2)CC1`, > 46 µM (inactive).
With `O=C(c1ccc(F)cc1)C1CCN(CCn2c(=S)[nH]c3ccccc3c2=O)CC1`, the Potency was > 46 µM (inactive).
For `CNCCc1ccccn1` the value was > 20.6 µM (inactive).
Under `NC(N)=NCc1cccc(I)c1` stands > 46 µM (inactive); under `O=C(CCCN1CC=C(n2c(=O)[nH]c3ccccc32)CC1)c1ccc(F)cc1`, > 20.6 µM (inactive); under `Nc1ccc(S(=O)(=O)Nc2cnc3ccccc3n2)cc1`, > 20.6 µM (inactive) and > 9.22 µM (inactive).
Under `CCCc1ncc(C[n+]2ccccc2C)c(N)n1` stands > 20.6 µM (inactive); under `CCc1oc2ccccc2c1C(=O)c1cc(Br)c(O)c(Br)c1`, > 20.6 µM (inactive) and > 9.22 µM (inactive); under `COc1ccc(C(=O)c2ccccc2)c(O)c1`, > 20.6 µM (inactive).
For `CCCN(CCC)S(=O)(=O)c1ccc(C(=O)O)cc1`, the Potency was > 20.6 µM (inactive).
With `CCN(CC)CCNC(=O)COc1ccc(OC)cc1`, the Potency is > 20.6 µM (inactive).
For `COc1cc(N)c(Cl)cc1C(=O)NC1CCN(Cc2ccccc2)CC1` the value was > 20.6 µM (inactive); for `O=C(O)CCC(=O)Nc1ccc(S(=O)(=O)Nc2nccs2)cc1`, > 20.6 µM (inactive).
For `CCCCNc1ccc(C(=O)OCCOCCOCCOCCOCCOCCOCCOCCOCCOC)cc1` the value was > 20.6 µM (inactive).
